# Data: PubChem BioAssay (NCATS)
# Records with an inconclusive call do not appear. Entries that show only a call come without a potency. The source made the active and inactive calls. The call rests on the fitted dose curve; in most records, active means well fitted inhibition curve with a large enough effect; inconclusive means small, poorly fitted or top-dose-only effect; inactive means flat fitted curve, though single readings scatter.
# Assay: qHTS for Inhibitors of Plasmodium falciparum (DD2) proliferation (AID 504314);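 further: parasite DNA measured by SYBR Green fluorescence after red cell lysis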
# Details: P. falciparum Dd2 in erythrocytes, SYBR Green growth, 72 h; series mostly up to 1.12 µM
# Procedure, shortened: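 Erythrocytes infected with P. falciparum Dd2 (0.3% parasitemia, 2.5% hematocrit) exposed to compound 72 h at 37C, 5% CO2. Parasite DNA quantified by SYBR Green fluorescence after saponin/Triton lysis overnight; normalized to 0.29 uM artemisinin and DMSO.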
row,SMILES,Potency
1,CCCCC1=CC2=C(c3ccco3)C(=O)C(C)(OC(=O)c3ccc(OC)cc3)C(=O)C2=CN1C1CCCC1 (stereo not drawn),inactive
2,COC(=O)CCC(=O)OC1(C)C(=O)C=C2C=C(C3CC3)N(C(CO)CO)C=C2C1=O (stereo not drawn),inactive
3,CCOC(=O)N1C2=NC(C(=O)OC)=C(C(=O)OC)[C@@H]3N(C)c4ccc(OC)cc4[C@]23C[C@H]1C(=O)OC,inactive
4,CC1(OC(=O)C2CCCC2)C(=O)C=C2C=C(c3ccsc3)N(CCc3c[nH]c4ccccc34)C=C2C1=O (stereo not drawn),inactive
5,COC(=O)C1=C(C)N(Cc2ccco2)C(=O)N[C@@H]1c1ccc(Br)cc1,inactive
6,COC(=O)C1=C(C(=O)OC)[C@@H]2N(C)c3ccccc3[C@@]23C[C@@H](CO)N(C(=O)c2cc(C)oc2C)C3=N1,inactive
7,COC(=O)C1=C(C(=O)OC)[C@@H]2N(C)c3ccc(OC)cc3[C@@]23C[C@@H](C(=O)OC)N(S(=O)(=O)c2ccc(Br)cc2)C3=N1,inactive
8,CCCCC1=CC2=CC(=O)C(C)(OC(=O)CC)C(=O)C2=CN1CCc1c[nH]c2ccccc12 (stereo not drawn),inactive
9,COC(=O)N1C(C)=Cc2ccccc2C1C/C(C)=C/C(C)=O (stereo not drawn),inactive
10,COC/C=C/C1=CC2=CC(=O)C(C)(OC(=O)c3cnc4ccccc4n3)C(=O)C2=CN1Cc1ccco1 (stereo not drawn),inactive
11,CCCCC1=CC2=C(c3ccco3)C(=O)C(C)(OC(=O)c3ccc(OC)cc3)C(=O)C2=CN1CCc1c[nH]c2ccccc12 (stereo not drawn),inactive
12,CCN1C(=O)N[C@@H](c2cccc(C(F)(F)F)c2)C(C(=O)OC)=C1C,inactive
13,CCCCC1=CC2=CC(=O)C(C)(OC(=O)CC)C(=O)C2=CN1CCc1ccccn1 (stereo not drawn),inactive
